Compound activity (PubChem)
An excerpt weighted towards active compounds, which were near 7.4% of everything screened.
FLuc modulator: counter-screen for miR-21 project: firefly luciferase inhibitors or activators | P08659 | purified FLuc, Km substrates, luminescence inhibition | Potency, µM (highest dose often 57.5 µM), inactives show at the highest dose activity change, negative = inhibition, most hits filed as inhibitors | 6.9% of 360,000 active | AID 588342;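 also: plate controls were vehicle for no effect and reference inhibitor for full effect; nearly all actives have a fitted effect of over 55% in size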
Target sequence (P08659 whole entry, looked up): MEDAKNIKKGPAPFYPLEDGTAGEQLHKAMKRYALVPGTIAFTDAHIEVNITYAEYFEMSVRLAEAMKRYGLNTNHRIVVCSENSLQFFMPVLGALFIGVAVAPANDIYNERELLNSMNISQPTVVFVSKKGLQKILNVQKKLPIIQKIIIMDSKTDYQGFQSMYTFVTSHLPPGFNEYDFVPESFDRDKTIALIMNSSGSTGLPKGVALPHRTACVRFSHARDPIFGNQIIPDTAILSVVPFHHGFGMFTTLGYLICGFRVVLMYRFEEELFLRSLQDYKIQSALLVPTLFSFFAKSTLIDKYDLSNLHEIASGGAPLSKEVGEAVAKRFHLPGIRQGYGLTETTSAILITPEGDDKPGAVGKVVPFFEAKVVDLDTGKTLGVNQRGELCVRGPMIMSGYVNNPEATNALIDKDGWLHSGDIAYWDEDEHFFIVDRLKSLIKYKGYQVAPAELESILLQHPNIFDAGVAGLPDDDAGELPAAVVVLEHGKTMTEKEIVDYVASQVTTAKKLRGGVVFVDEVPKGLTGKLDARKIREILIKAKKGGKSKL
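Purified P. pyralis luciferase (10nM final) with 10uM D-luciferin and 10uM ATP (Km levels) in 50mM Tris acetate pH 7.5, 10mM Mg acetate, 0.01% Tween-20, 0.05% BSA; qHTS 6-point titration, ~60 µM downward; luminescence read.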
NPC1 prom act: activators of NPC1 promoter | Huh7 NPC1 promoter luciferase reporter, 24 h | Potency, µM (top dose mostly 9.22 µM), inactives show at the highest dose activation, hits mostly activators | 2.4% of 320,000 active; also: % of control where 0% means no effect; nearly all actives have a fitted effect of over 60% in size
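Huh7 reporter cells (NPC1 promoter driving luciferase) are dosed with compound for 24 h at 37 °C, 5% CO2; luciferase detection reagent is then added and luminescence measured after 10 min at ambient temperature.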
SMN2 splice enh: enhancers of SMN2 splice variant expression; HEK293 SMN2-luciferase splicing reporter, luminescence, 30-36 h; Potency, µM (top dose mostly 46.1 µM), inactives show at the highest dose activity change, positive = activation, actives largely listed as activators; 2.8% of 210,000 active; AID 1458; also: % of control where 0% means no effect; nearly all actives have a fitted effect of over 55% in size
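HEK293 cells carry an SMN2 minigene-luciferase reporter in which exon 7 inclusion puts luciferase in frame. Cells were seeded at 2000 cells/well, attached for 10-12 hours, then exposed to compounds for 30-36 hours at 37C before ONE-Glo luminescence.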
KinaseGlo FLuc: blocks Kinase-Glo luciferase, a counter-screen artifact. Potency, µM (top dose mostly 38.3 µM), inactives show at the top dose activity change, negative = inhibition, actives largely listed as inhibitors. 0.28% of 200,000 active. Kinase-Glo luciferase, ATP luminescence, 8 min. AID 1379. Q27757; also: % is scaled to controls: 0 for no effect and ±100 for the full control effect; nearly all actives have a fitted effect of over 60% in size
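Substrate mix (final 50 mM imidazole pH 7.2, 50 mM KCl, 7 mM MgCl2, 10 uM ATP, 0.01% Tween 20, 0.05% BSA) plus pin-tool compound, then Kinase-Glo detection mix; 8 min ambient, luminescence read.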
Rab9 promoter act: activators of Rab9 promoter; 2.8% of 320,000 active; Potency, µM (highest dose often 9.22 µM), inactives show top-dose activation, negative = inhibition, usual class: activators; Huh7 Rab9 promoter-luciferase reporter, luminescence, 24 h; also: % of control where 0% means no effect; nearly all actives have a fitted effect of over 60% in size
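Huh7 cells stably carrying Rab9 promoter–luciferase reporter, plated 1500 cells/well, compound added after 2 h and incubated 24 h at 37 °C; luciferase luminescence then read after 10 min with detection reagent.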
ELG1 genotoxic: inducers of genotoxicity in HEK293T ELG1-luciferase cells; HEK293T ELG1-luciferase reporter, luminescence, 16 h; Potency, µM (top dose mostly 46 µM), for inactives: at the highest dose activity change, positive = activation, most hits filed as activators; 1.3% of 330,000 active; also: % of control where 0% means no effect; nearly all actives have a fitted effect of over 60% in size
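HEK293T cells expressing luciferase-tagged ELG1 were treated with compound or DMSO for 16 hr at 37°C. Luciferase activity was then read after 30 min with ONE-Glo at room temperature; rising signal flags genetic stress.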
Numbers without * were called inactive; ? = inconclusive; nt = no result given; [ ] = another dose, or the depositor's remark. Calls follow the shape of the dose curve; as a rule, active = well fitted curve in the direction sought with a large enough effect; inconclusive = small, poorly fitted or top-dose-only effect, or another doubt; inactive = no such curve, though single readings can be large; an effect the other way counts as inactive or inconclusive. Potency is read from the fitted curve at half-maximal effect.

SMILES | FLuc modulator | NPC1 prom act | SMN2 splice enh | KinaseGlo FLuc | Rab9 promoter act | ELG1 genotoxic
O=C(/C=C/c1ccco1)Nc1ccc(Cl)c(S(=O)(=O)N2CCOCC2)c1 | 19µM* | 5% | nt | nt | -8% | -11%
CCOC(=O)c1cc(C(=O)Nc2cccc(C)c2)nn1C | 4.8µM* | 1.6µM* | 13µM* | -23% | 1.4µM* | ?
CCOc1ccc(-c2nc(SCC(=O)NC3CCCC3)c(-c3ccccc3)[nH]2)cc1OC | 24µM* | nt | -85% | nt | nt | nt
CCc1nnc(NS(=O)(=O)c2ccc(NC(=O)/C=C/c3ccc(F)cc3)cc2)s1 | ? | -6% | 1% | 3% | -1% | 4%
C#CCN1C(=O)S/C(=C/C=C/c2ccc(N(C)C)cc2)C1=O | 2.7µM* | 3.2µM* | 7.1µM* | -23% | 2µM* | 9.2µM*
COc1cccc(CNC(=O)CCC2CCCN(C(=O)c3ccoc3)C2)c1 (stereo not given) | 3% | 3% | nt | -1% | 2% | 1%
Cc1cc(N2CCN(C)CC2)nc2ccc(NC(=O)Nc3ccccc3Br)cc12 | 1.5µM* | nt | nt | nt | nt | nt
CCOC(=O)c1cnc2c(-c3ccccc3)cnn2c1C | 1.9µM* | 2.5µM* | 11µM* | 0% | 1.6µM* | 8.2µM*
COc1cccc(N2CCN(CC(=O)Nc3ccccc3C(=O)NCCc3ccccc3)CC2)c1 | nt | 3.2µM* | nt | nt | 3.5µM* | 0%
O=C(CSc1nnc(Cc2ccccc2)c(=O)[nH]1)Nc1ccccc1 | -12% | -1% | nt | nt | -1% | -1%
C=CCn1c(C)nc2c(sc3nc4c(cc32)COC(C)(C)C4)c1=O | 11µM* | 1.8µM* | nt | nt | 2µM* | ?
O=S(=O)(Nc1cccc(S(=O)(=O)N2CCCC2)c1)c1ccc(Cl)s1 | nt | 1% | nt | nt | -4% | -1%
O=C(CSc1nc2ccccc2n1CC(=O)Nc1ccc(F)cc1F)Nc1ccc(F)cc1 | 0% | nt | nt | nt | nt | nt
Cc1csc(SCc2nnc(-c3ccccc3Br)o2)n1 | 1.7µM* | 1.4µM* | nt | nt | 1.8µM* | ?
CN(C)/C=C(\C#N)C(=O)N/N=C/c1ccc(F)cc1 | 17µM* | 10% | 5% | -2% | 10% | 4%
COc1ccc(-n2c(C)cc(/C=C3\SC(=S)N(Cc4ccco4)C3=O)c2C)cc1 | ? | 18% | 1%[1.84 µM] | -3% | ? | 3%
CCCCC(C(=O)NC1CCCC1)N(C(=O)c1snc(C(N)=O)c1N)c1ccc(F)cc1 (stereo not given) | 2% | -4% | nt | nt | -1% | -4%
O=C(CSc1nc2ccccc2s1)CSc1nc2ccccc2s1 | -2% | 6% | 19% | -5% | -4% | 2%
O=C(NC1CCCC1)C(c1ccccc1)N(C(=O)c1csnn1)c1ccccc1F (stereo not given) | 4% | 1% | nt | nt | 3% | -1%
O=C(Nc1ccccc1Cl)c1ccc(=O)[nH]n1 | -2% | -3% | nt | nt | -1%[1.84 µM] | 7%
Cc1cccc(Nc2nc3ccccc3s2)c1C | 2.4µM* | 3.2µM* | 10µM* | 2% | 2.5µM* | 6.5µM*
Cn1c(=O)n(CC(=O)O)c(=O)c2c1nc1n2CCCN1c1ccc(Cl)cc1 | 0% | nt | -15% | nt | nt | nt
COc1cc(Nc2cc(C)nc3ncnn23)cc(OC)c1OC | -1% | -1% | 14µM* | -1% | -2% | ?
CC(=O)Nc1ccc(-c2nc3ccccc3c(=O)o2)cc1 | 2.7µM* | 0% | nt | nt | 6% | -1%
C=CCn1c(-c2ccc(OC)cc2)nc2nc3ccccc3nc21 | ? | 1% | 10µM* | -5% | -1% | 14%
SMILES | FLuc modulator | NPC1 prom act | SMN2 splice enh | KinaseGlo FLuc | Rab9 promoter act | ELG1 genotoxic
c1ccc2oc(C3=NNC(=NC4CC4)SC3)cc2c1 | 0.76µM* | 0.28µM* | 1µM* | ? | 0.32µM* | ?
COCCNC(=O)CCCn1c(SCC(=O)Nc2ccc(F)cc2)nc2c(sc3ccccc32)c1=O | 1% | nt | -3% | nt | nt | nt
Cn1ncc(N=Cc2ccccc2)c1C(N)=O | -1% | -1% | nt | 20% | 12% | 2%
Nc1[nH]c(N=NC(=O)c2ccccc2O)c2ccccc12 | 8.5µM* | 2.8µM* | 11µM* | -10% | 2µM* | 15µM*
COc1ccc2cc(OCC(=O)NNC(=O)Nc3ccc(F)cc3)ccc2c1 | -10% | 7% | nt | nt | 6% | -6%
CCOc1cc(/C=N/Nc2ccc(C(=O)O)cc2)ccc1OC(=O)c1ccccc1C | ? | 1.4µM* | nt | nt | 4µM* | 16%
Cc1cc(C)cc(NC(=O)CC(C)n2nc(C)cc2C)c1 (stereo not given) | -7% | nt | nt | nt | nt | nt
CC(=O)NC(Cc1c[nH]c2ccccc12)C(=O)OCC(=O)Nc1cc(C)on1 (stereo not given) | -1% | 2% | -12% | 5% | -5% | -1%
COc1ccc(CNC(=O)c2cc(Nc3ccccc3C)nc3ccccc23)cc1 | ? | nt | -3% | nt | nt | nt
CS(=O)(=O)c1cccc(NC(=O)c2ccc(Cl)c(Cl)c2)c1 | 19µM* | 2% | nt | 0% | 23% | 1%
Oc1ccc(Br)cc1Cn1nnc2ccccc21 | 4% | -1% | nt | nt | 2% | -1%
COc1ccc(C(=O)N2CCC[C@@]3(CCN(Cc4nccs4)C3)C2)cc1 | nt | nt | -17% | 0% | nt | nt
CC(C)c1ccc(NC(=S)N2CCN(C)CC2)cc1 | ? | 20% | nt | nt | 26% | ?
COc1ccc(C(=O)COC(=O)c2cccc(NC(=O)c3ccc(OC)c(OC)c3)c2)cc1 | 0.6µM* | nt | -2% | nt | nt | nt
Cc1cccc(OC(=O)c2cc(-c3ccc4c(c3)OCCO4)on2)c1C | 5.4µM* | nt | nt | nt | nt | nt
CCCn1c(C)cc(C(=O)CSc2nc3nc(C)cc(C)n3n2)c1C | 21µM* | -1% | -18% | -2% | 0% | 0%
O=C(NCc1ccco1)c1cc(-c2ccccc2)nc2ccccc12 | ? | -2% | ? | -6% | -2% | -5%
Cc1ccc(OCC(=O)Nc2ccccc2C(N)=O)cc1 | 8.5µM* | 2.5µM* | nt | nt | 2.8µM* | ?
COc1ccc(-c2nn(-c3ccccc3)cc2/C=N/Nc2ccccn2)cc1 | 2% | -8% | -10% | -3% | -1% | ?
COc1cc(C2CC(=O)N(Cc3ccc(F)cc3)c3ccccc3S2)cc(OC)c1OC (stereo not given) | -13% | nt | -32% | nt | nt | nt
